Consider 52 compounds from PubChem BioAssay AID2685 (National Center for Advancing Translational Sciences (NCATS), 2010).

Molecules are shown by their SMILES. In all, about 320,000 compounds went through this assay and about 2,100 (0.66%) were called active. Roughly 53% stayed inconclusive and do not appear here. Calls follow the shape of the dose curve; as a rule, active = well fitted inhibition curve with a large enough effect in the signal ratio, with a control signal flat (not every such curve was filed as active); inconclusive = small, poorly fitted or top-dose-only effect, or effect the other way, or a change in a side signal; inactive = flat fitted curve, though single readings scatter; the % refers to the signal ratio. What follows is part of a selection rich in actives, with near analogues and random picks from the rest.
Potency is read from the fitted curve at half-maximal effect.

The experiment in a line: qHTS Assay for Lipid Storage Modulators in Drosophila S3 Cells.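 As to cell number change: cells counted by Cell Tracker Red CMTPX staining in the red channel.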 As to lipid storage change, negative = inhibition: % is scaled to controls: 0 for no effect and ±100 for the full control effect. Particulars: BODIPY lipid droplet fluorescence, 18-24 h, cells fed with added oleic acid; cell number change: measured here: cell count max response; series mostly up to 46.1 µM; lipid storage change, negative = inhibition: at the top concentration. From the text: NIH Molecular Libraries Probe Production Centers Network [MLPCN] NIH Chemical Genomics Center [NCGC] MLPCN Grant: 1 R03 MH085686-01 Assay Submitter (PI): Beller, Mathias; Max-Planck-Institut fur Biophysikalische Chemie NCGC Assay Overview: Storing lipids as a reservoir for energy or the anabolism of elementary metabolites is a common feature of probably all cells and is conserved from bacteria to humans. The universal cellular lipid storage organelle is the so-called lipid storage droplet (LD). Although ubiquitous, LDs share a simple structure composed of a hydrophobic core that harbors the storage lipids, which is shielded by a droplet-specific phospholipid monolayer to which proteins are attached. The current model of LD biogenesis involves an incorporation of the lipid core into the membrane leaflets of the endoplasmic reticulum (ER) followed by a subsequent budding-like maturation of a LD, which ultimately pinches off. Once released, LD volume can increase by localized lipogenesis or fusion of existing droplet. Storage lipids are re-mobilized enzymatically by lipase activity. Lipase regulation in the adipocyte is heavily studied and involves multiple components including catecholamine signaling, the LD-associated proteins Perilipin and comparative gene identification (CGI-58) and at least two lipases named hormone sensitive lipase (HSL) and adipocyte triglyceride lipase (ATGL). LD regulation outside of the adipocyte is poorly understood and only few components are known. However, there is an urgent need to learn more about ectopic fat depots as mislocalized storage of lipids, for example in the liver or muscle, is an eminent health problem associated with insulin resistance or the metabolic syndrome. We developed a laser-scanning cytometer assay to enable 1,536-well screening and combined the results of the small molecules screen with an RNAi database based on lipid storage.
Triacsin C (Sigma-Aldrich T-4540), an inhibitor of long-chain fatty acyl CoA synthetase that blocks synthesis of triglycerides, was used as a positive control for lipid under-storage. A total of 23 nL of compound solution of different concentrations were transferred to the assay plates using a Kalypsys pin tool equipped with a 1,536-pin array containing 10-nL slotted pins (FP1S10, 0.457-mm diameter, 50.8 mm long; V&P Scientific). One microliter of oleic acid (400 uM) was added, and the plate was lidded with stainless steel rubber gasket lined lids containing pinholes. […] Fluorescence was detected by excitation of the fluorophores with a 488-nm laser on an Acumen Explorer (TTP Lab Tech). The total intensity in channel 2 (500-530 nm) reflected lipid droplet accumulation. Cells were detected using channel 3 (575-640 nm) with 5-um width and 100-um depth filters. The ratio of the number of objects in PMT channel 2 over the number of objects in PMT channel 3 was also calculated. Percent activity was computed relative to an internal control (100% inhibited lipid droplet deposition due to the presence of 20 uM Triacsin C), which was added to 32 wells/plate.
Regarding `CCOP(=O)(OCC)C(NC(=O)c1ccccc1)=C(Cl)Cl`, the “lipid storage change, negative = inhibition” value is 0.618% (inactive) and the cell number change amounted to 12%.

For the compound `O=C(c1ccc(Br)cc1)C12CN3CN(CN(C3)C1)C2`, the result was inactive and the cell number change amounted to 8.31%.

Regarding `COC(=O)C1=C(c2ccccc2OCc2ccccc2)C[C@@H]2CC[C@H]1N2C(=O)NCc1ccc(N(C)C)cc1`, the Potency is 23.1 µM (active) and the cell number change is -7.57%. With `CCOP(=O)(OCC)C(Cc1ccccc1)NC(C)=O` (configuration not stated), the “lipid storage change, negative = inhibition” value is -8.92% (inactive) and the cell number change turned out to be 6.58%. In the same order, the values of `Cc1cc(/C=C2\C(=O)NC(=O)N(c3ccccc3)C2=O)c(C)n1-c1ccc(C(=O)O)c(Cl)c1` are 14.6% (inactive) and -8.5%. Take `CCOC(=O)C1(CCc2ccccc2)CCN(Cc2csc(C(C)=O)c2)CC1`: the “lipid storage change, negative = inhibition” value was -8.12% (inactive) and the cell number change stood at 3.18%.

In the case of `CCN(CC)c1nc2c(C)cccn2c(=O)c1C=C1C(=O)NC(=O)NC1=O`, the “lipid storage change, negative = inhibition” value was 2.13% (inactive) and the cell number change was 3.76%. Regarding `COC(=O)C1=C(c2ccc3ccccc3c2)C[C@@H]2CC[C@H]1N2C(=O)NC1Cc2ccccc2C1`, the “lipid storage change, negative = inhibition” value is 11.9% (inactive) and the cell number change was -10.8%. With `CCC(=NCc1ccco1)c1c(O)n(-c2ccccc2)c(=O)[nH]c1=O`, the “lipid storage change, negative = inhibition” value is 15.4% (inactive) and the cell number change came out at 12.1%. As to `CC1(O)CCN2C(=O)CCc3cccc1c32` (configuration not stated), the “lipid storage change, negative = inhibition” value is -0.531% (inactive) and the cell number change is -14.6%. For the compound `Cc1cccc(-n2c(/C=C/c3ccc([N+](=O)[O-])o3)nc3ccccc3c2=O)c1`, the Potency was 5.17 µM (active) and the cell number change amounted to 9.44%. In the case of `CCN1CCN(C(=O)Cc2ccccc2OC)CC1`, the “lipid storage change, negative = inhibition” value was 6.25% (inactive) and the cell number change worked out at 5.49%. Turning to `CCCNS(=O)(=O)c1ccc(OCC(=O)N2CCN(Cc3ccc4c(c3)OCO4)CC2)c(C)c1`, the “lipid storage change, negative = inhibition” value is -21.8% (inactive) and the cell number change was -6.04%. Consider `CN(C)C(=O)Nc1cccc(OC(=O)N(C)C)c1`, for which the Potency is 32.6 µM (active).

On to `COc1ccc(C)cc1NC(=O)c1c(C)nn(Cc2ccccc2)c1Cl`, for which the “lipid storage change, negative = inhibition” value was -6.79% (inactive) and the cell number change was determined as -8.13%. Turning to `COc1ccc(-n2c(O)c(C(C)=NCCN3CCNCC3)c(=O)[nH]c2=O)cc1`, the “lipid storage change, negative = inhibition” value was -10.9% (inactive) and the cell number change is -2.05%.

With `CS(=O)(=O)NCc1nnc2n1-c1ccc(Cl)cc1C(c1ccccc1)=NC2`, the “lipid storage change, negative = inhibition” value was 4.56% (inactive) and the cell number change is 13.6%. Consider `C=C(COC(C)=O)CC1CC(O)[C@]2(C)OC3CC4OC5C[C@]6(C)O[C@]7(C)CCC8OC9C[C@]%10(C)OC%11C(C)=CC(=O)OC%11CC%10OC9C[C@@H](C)C8OC7CC6O[C@]5(C)C/C=C\C4OC3CC2O1` (some centres not stated), for which the “lipid storage change, negative = inhibition” value is -27.9% (inactive). Regarding `Cn1c(O)c(C=NC2CCN(Cc3ccccc3)CC2)c(=O)[nH]c1=O`, the “lipid storage change, negative = inhibition” value is -10% (inactive) and the cell number change came out at -0.367%. As for `c1ccc(C2CC3CC(c4ccco4)N2O3)cc1` (configuration not stated), the outcome was inactive and the cell number change is 2.08%.

Regarding `Cc1cc(O)c(CN2CC=C(c3ccccc3)CC2)cc1C(C)C`, the Potency was 18.4 µM (active).

Take `COc1cccc2cc(-c3cc(=O)oc4ccc(OC(=O)N(C)C)cc34)oc12`: the “lipid storage change, negative = inhibition” value was 25.5% (inactive) and the cell number change turned out to be -3.98%. For `O=P(O)(O)Cc1ccccc1OP(=O)(c1ccccc1)c1ccccc1`, the outcome was inactive and the cell number change amounted to -17.7%. Take `COC(=O)C1=C(c2ccc(-c3ccccc3)c(F)c2)C[C@@H]2CC[C@H]1N2C(=O)NCCOc1ccccc1Cl`: the Potency is 14.6 µM (active) and the cell number change was -24.1%. As to `CCC(=NCCO)c1c(O)n(-c2ccc(Cl)cc2)c(=O)[nH]c1=O`, the “lipid storage change, negative = inhibition” value is 2.83% (inactive) and the cell number change is 11.3%. For the compound `CN(C)C(=O)Oc1cccc(NC(=O)c2ccccc2C(F)(F)F)c1`, the “lipid storage change, negative = inhibition” value was -14.6% (inactive) and the cell number change is -0.228%. As for `COc1cccc(N(C(C)=O)C2=NCCCS2)c1`, the “lipid storage change, negative = inhibition” value was -1.29% (inactive) and the cell number change turned out to be 4.22%. As for `CCCCCn1c(=O)c(C(=O)Nc2ncccc2C)c(O)c2ccccc21`, the “lipid storage change, negative = inhibition” value was 20.1% (inactive) and the cell number change was found to be -11.8%.

For `O=C(Nc1ccc(OC(=O)N2CCCC2)cc1)N1CCOCC1`, the “lipid storage change, negative = inhibition” value is 0.334% (inactive) and the cell number change is 2.4%. In the case of `CN(C(=O)CNC(=O)OCc1ccccc1)c1ccc(Br)cc1C(=O)c1ccccc1Cl`, the “lipid storage change, negative = inhibition” value is 17.8% (inactive) and the cell number change is 9.34%. For `COC(=O)C1=C(c2ccccc2OCc2ccccc2)C[C@@H]2CC[C@H]1N2C(=O)NCc1ccc(OC)cc1` the same measures were -5.69% (inactive) and -4.45%. For the compound `NC(=O)CSc1nnc([C@@H](N)Cc2c[nH]c3ccccc23)o1`, the result was inactive. Regarding `O=C1CN=C(c2ccccc2)c2ccccc2N1Cc1ccc(C(F)(F)F)cc1`, the compound was called inactive. On to `O=C1NC(=O)N(Cc2cccs2)C(=O)/C1=C/c1ccc(N2CCOCC2)cc1`, for which the “lipid storage change, negative = inhibition” value is -2.73% (inactive) and the cell number change is -3.62%. Consider `O=C1Nc2ccc(Br)cc2C(c2ccccc2)=NC1O` (configuration not stated), for which the “lipid storage change, negative = inhibition” value is -3.23% (inactive) and the cell number change is 22.1%. For `COc1ccccc1C(=O)C1CCCN(Cc2cnc(C)s2)C1` (configuration not stated) the same measures were 2.31% (inactive) and 3.73%.

As to `CC(C)N1CCC2(CC1)NC(CO)(CO)CO2`, the “lipid storage change, negative = inhibition” value was 10.4% (inactive) and the cell number change was found to be 2.89%. As to `COc1ccc(Oc2c(C)oc3cc(OC(=O)N(C)C)ccc3c2=O)cc1`, the “lipid storage change, negative = inhibition” value was 3.93% (inactive) and the cell number change is 27.6%. For `CCC(C)n1c(O)c(C=NCCN2CCOCC2)c(=O)[nH]c1=S` (configuration not stated) the same measures were -7.01% (inactive) and 0.504%. Regarding `Cn1c(O)c(C=NC2CCCCC2)c(=O)[nH]c1=S`, the “lipid storage change, negative = inhibition” value is 4.55% (inactive) and the cell number change was 4.27%. On to `CCCCn1c(O)c(C(CC)=Nc2ccc(C(=O)O)cc2)c(=O)[nH]c1=O`, for which the “lipid storage change, negative = inhibition” value is 5.22% (inactive) and the cell number change was determined as 5.66%. For the compound `OC(c1ccccc1)(c1ccccc1)C1CCNCC1`, the Potency was 25.9 µM (active). Turning to `NC(=O)C1CCN(/C=C2\C(=O)NC(=O)N(Cc3ccco3)C2=O)CC1`, the “lipid storage change, negative = inhibition” value is -3.16% (inactive) and the cell number change was 6.38%. For `Cc1ccc2c(CN3CC=C(c4ccccc4)CC3)cc(=O)oc2c1C`, the “lipid storage change, negative = inhibition” value was 10% (inactive) and the cell number change stood at 0.524%. Take `COc1ccc(C(=O)C2CCCN(CCO)C2)c(C)c1` (configuration not stated): the Potency is 0.82 µM (active) and the cell number change is -6.32%.

Regarding `CC(C)(C)N(NC(=O)c1ccccc1)C(=O)c1ccccc1`, the “lipid storage change, negative = inhibition” value was 3.31% (inactive) and the cell number change was 1.15%. As to `CN1C2CCC1CC(OC(=O)c1cc(Cl)cc(Cl)c1)C2` (configuration not stated), the Potency was 23.1 µM (active). Take `O=C1N(c2ccccc2)C(c2cccnc2)N2CCCN12` (configuration not stated): the “lipid storage change, negative = inhibition” value was -3.46% (inactive) and the cell number change is -11.1%. Regarding `COC(=O)C1=C(c2ccc(-c3ccccc3)c(F)c2)C[C@@H]2CC[C@H]1N2C(=O)NC1Cc2ccccc2C1`, the Potency was 7.31 µM (active) and the cell number change is -24.5%. In the case of `Cn1c(=O)c2c(nc(N/N=C/c3c(O)n(-c4ccccc4)c(=S)[nH]c3=O)n2C)n(C)c1=O`, the “lipid storage change, negative = inhibition” value was 12.3% (inactive) and the cell number change was 0.523%.

As to `O=C(c1cccc2ccccc12)C1CCCN(Cc2ccon2)C1` (configuration not stated), the result was inactive and the cell number change is 0.85%. As to `CC1(C)COC(Nc2ccc(Cl)cc2)=N1`, the “lipid storage change, negative = inhibition” value was 7.18% (inactive) and the cell number change is 0.527%.
